Experimental data taken from PubChem BioAssay (Tox21).
Results filed as inconclusive are left out. Active and inactive are the calls of the source. Calls follow the shape of the full dose curve.

Key:
[1] = target: Acetylcholinesterase (Homo sapiens) (UniProt P22303); assay: Acetylcholinesterase (AChE) small molecule antagonists: colormetric cell-based qHTS assay (AID 1347395); also: nearly all actives have a fitted effect of over 30% in size
Outline: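 Endogenous AChE of human neuroblastoma SH-SY5Y cells was measured with an Ellman-type DTNB/acetylthiocholine mix. Compound pretreatment lasted 30 min at 37 C; substrate reaction ran 90 min at 37 C.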

[2] = target: Acetylcholinesterase (Homo sapiens) (UniProt P22303); assay: Acetylcholinesterase (AChE) small molecule antagonists: enzyme-based qHTS assay (AID 1347397); conditions: Potency: AChE enzyme activity inhibition; outcome: AChE enzyme activity inhibition; also: nearly all actives have a fitted effect of over 55% in size
Outline: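 Recombinant human AChE, dispensed at 50 mU/mL, was preincubated with Tox21 10K compounds or DMSO vehicle for 30 min at room temperature. DTNB plus acetylthiocholine was then added, and thiocholine was measured colorimetrically after a further 10 min.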

[3] = target: Acetylcholinesterase (Homo sapiens) (UniProt P22303); assay: Acetylcholinesterase (AChE) small molecule antagonists: fluorescence cell-based qHTS assay (AID 1347398); conditions: Potency: AChE activity; outcome: AChE activity; also: nearly all actives have a fitted effect of over 50% in size
Outline: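 Human SH-SY5Y cells were plated overnight at 37 C, exposed to compound for 30 min at 37 C, 5% CO2, then given acetylthiocholine plus Thiolite Green for 40 min at room temperature; thiocholine fluorescence (Ex/Em 490/520 nm) reports endogenous AChE activity.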

[4] = target: Acetylcholinesterase (Homo sapiens) (UniProt P22303); assay: Acetylcholinesterase (AChE) small molecule antagonists: enzyme-based qHTS assay with human liver microsomes (AID 1347399); conditions: Potency: qHTS inhibition; outcome: qHTS inhibition; also: nearly all actives have a fitted effect of over 60% in size
Outline: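 Recombinant human AChE (50 mU/mL in the enzyme mix) and human liver microsomes (0.25 mg/mL final) were preincubated with compound and NADPH (0.25 mg/mL final) for 30 min at 37 C. Acetylthiocholine/DTNB was then added; thiocholine was read colorimetrically after 10 min at room temperature.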
% is scaled to controls: 0 for no effect and ±100 for the full control effect.

Acetylcholinesterase (Homo sapiens), sequence (P22303 whole entry, looked up): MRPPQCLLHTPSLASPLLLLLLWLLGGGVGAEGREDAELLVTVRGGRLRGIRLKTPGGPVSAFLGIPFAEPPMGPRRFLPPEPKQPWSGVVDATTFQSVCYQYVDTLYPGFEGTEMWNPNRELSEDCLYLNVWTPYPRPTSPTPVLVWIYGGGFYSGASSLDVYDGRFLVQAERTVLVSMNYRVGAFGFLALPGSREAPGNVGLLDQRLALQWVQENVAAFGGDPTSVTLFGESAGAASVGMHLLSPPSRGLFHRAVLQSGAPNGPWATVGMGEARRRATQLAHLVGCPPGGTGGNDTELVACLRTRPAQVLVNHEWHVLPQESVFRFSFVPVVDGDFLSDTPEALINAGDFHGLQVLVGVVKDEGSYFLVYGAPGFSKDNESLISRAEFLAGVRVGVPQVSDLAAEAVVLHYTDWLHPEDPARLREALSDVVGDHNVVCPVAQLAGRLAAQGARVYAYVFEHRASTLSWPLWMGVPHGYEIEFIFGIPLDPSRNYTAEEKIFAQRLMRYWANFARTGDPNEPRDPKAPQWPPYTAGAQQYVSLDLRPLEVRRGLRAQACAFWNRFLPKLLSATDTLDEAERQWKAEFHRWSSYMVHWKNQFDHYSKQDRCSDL

COc1cc(Cl)ccc1Oc1ccc(Cl)cc1Cl
inactive: Potency [1] | Potency [2] | Potency [3] | Potency [4]

CC(CC=O)CC(C)(C)C (stereo not given)
inactive: Potency [1] | Potency [2] | Potency [3] | Potency [4]

CCCCOCCOC(=O)c1cccnc1
inactive: Potency [1] | Potency [2] | Potency [3] | Potency [4]

CC/C=C\CC/C=C/CO
inactive: Potency [1] | Potency [2] | Potency [3] | Potency [4]

C=CC(=C)CCCC(C)(C)OC(C)=O
inactive: Potency [1] | Potency [2] | Potency [3] | Potency [4]

COc1cc(-c2ccc(N=C=O)c(OC)c2)ccc1N=C=O
inactive: Potency [1] | Potency [2] | Potency [3] | Potency [4]

COc1cccc(Br)c1
inactive: Potency [1] | Potency [2] | Potency [3] | Potency [4]

CCC(=O)OCCOc1ccccc1
inactive: Potency [1] | Potency [2] | Potency [3] | Potency [4]

CCOC(=O)OC(=O)OCC
inactive: Potency [1] | Potency [2] | Potency [3] | Potency [4]

CN1C(C)(C)CCCC1(C)C
inactive: Potency [1] | Potency [2] | Potency [3] | Potency [4]

CC(S)C(=O)NCC(=O)O (stereo not given)
inactive: Potency [1] | Potency [2] | Potency [3] | Potency [4]

CC1COc2ccccc2N1 (stereo not given)
inactive: Potency [1] | Potency [2] | Potency [3] | Potency [4]

C=CC(C)(O)CC/C=C(\C)CCC=C(C)C (stereo not given)
inactive: Potency [1] | Potency [2] | Potency [3] | Potency [4]

N#CCc1ccccc1[N+](=O)[O-]
inactive: Potency [1] | Potency [2] | Potency [3] | Potency [4]

CCCC1CCOC(C)S1 (stereo not given)
inactive: Potency [1] | Potency [2] | Potency [3] | Potency [4]

Cc1ccc2ccc3cccc4ccc1c2c34
inactive: Potency [1] | Potency [2] | Potency [3] | Potency [4]

NCC(=O)O
inactive: activity, negative = inhibition [1] 0.505% [at 23.6 µM] | activity change, negative = inhibition [2] 0.147% [at 23.6 µM] | activity change, negative = inhibition [3] 6.61% [at 23.8 µM] | activity change, negative = inhibition [4] 0.434% [at 23.6 µM]

CC1=NS(=O)(=O)c2cc(Cl)ccc2N1
inactive: Potency [1] | Potency [2] | Potency [3] | Potency [4]

CNCCO
inactive: Potency [1] | Potency [2] | Potency [3] | Potency [4]

CCOc1cccc(N)c1
inactive: Potency [1] | Potency [2] | Potency [3] | Potency [4]

Nc1nc(CC(=O)O)cs1
inactive: Potency [1] | Potency [2] | Potency [3] | Potency [4]

CCOc1ccc(O)cc1
inactive: Potency [1] | Potency [2] | Potency [3] | Potency [4]

COC(=O)CC(C(C)=O)C(=O)OC (stereo not given)
inactive: Potency [1] | Potency [2] | Potency [3] | Potency [4]

CCN1CCC[C@H]1CNC(=O)c1c(OC)ccc(Br)c1OC
inactive: Potency [1] | Potency [2] | Potency [3] | Potency [4]

CC1=CCC(C(C)C)C=C1 (stereo not given)
inactive: Potency [1] | Potency [2] | Potency [3] | Potency [4]

Cc1ccc2sc3cccc(C)c3c2c1
inactive: Potency [1] | Potency [2] | Potency [3] | Potency [4]

Cc1cc(CC(=O)O)c(C)n1-c1ccc(Cl)cc1
inactive: Potency [1] | Potency [2] | Potency [3] | Potency [4]

NC[C@H]1O[C@H](O[C@H]2[C@H](O)[C@@H](O[C@H]3O[C@H](CO)[C@@H](O)[C@H](N)[C@H]3O)[C@H](N)C[C@@H]2N)[C@H](O)[C@@H](O)[C@@H]1O
inactive: activity, negative = inhibition [1] -1.99% [at 10.5 µM] | activity change, negative = inhibition [2] 0.413% [at 10.5 µM] | activity change, negative = inhibition [3] 2.3% [at 10.5 µM] | activity change, negative = inhibition [4] -5.67% [at 10.5 µM]

COC(=O)CC#N
inactive: Potency [1] | Potency [2] | Potency [3] | Potency [4]

O=C1CCC(=O)N1
inactive: Potency [1] | Potency [2] | Potency [3] | Potency [4]

CCCCCCCCCCCCCCCCCCCl
inactive: activity, negative = inhibition [1] -3.15% [at 10.5 µM] | activity change, negative = inhibition [2] -0.128% [at 10.5 µM] | activity change, negative = inhibition [3] 5.41% [at 10.5 µM] | activity change, negative = inhibition [4] 0.243% [at 10.5 µM]

CO[C@H]1C=CO[C@@]2(C)Oc3c(C)c(O)c4c(O)c(cc(O)c4c3C2=O)NC(=O)/C(C)=C\C=C/[C@H](C)[C@H](O)[C@@H](C)[C@@H](O)[C@@H](C)[C@H](OC(C)=O)[C@@H]1C
inactive: Potency [1] | Potency [2] | Potency [3] | Potency [4]

O=S(=O)(O)c1ccc(Nc2nc(Nc3ccc(/C=C/c4ccc(Nc5nc(Nc6ccc(S(=O)(=O)O)cc6)nc(N(CCO)CCO)n5)cc4S(=O)(=O)O)c(S(=O)(=O)O)c3)nc(N(CCO)CCO)n2)cc1
inactive: Potency [1] | Potency [2] | Potency [3] | Potency [4]

CCCCCc1ccco1
inactive: Potency [1] | Potency [2] | Potency [3] | Potency [4]

O=C(C1CCCCC1)N1CC(=O)N2CCCc3ccccc3C2C1 (stereo not given)
inactive: Potency [1] | Potency [2] | Potency [3] | Potency [4]
